Here are results for 14 molecules from PubChem BioAssay (NCI).

Compounds without any hit were thinned out: in the full panel of roughly 83,000, 20% have a hit.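 How to read the values: 0–100, growth inhibition (40 = 60% inhibited); 0, no net growth; -100 to 0, cell death (-40 = 40% of starting cells died; -100 = all dead).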 Values without a mark were called inactive. The source made the active and inactive calls. Rule for the calls: active = growth percent below 10; inactive = the rest.

Test systems include DU-145 prostate; K-562 leukemia; MALME-3M melanoma; MDA-MB-231 breast; RXF 393 renal; SF-268 CNS; SF-295 CNS; SF-539 CNS; UACC-257 melanoma; M14 melanoma.
Holding throughout (test): NCI-60 one-dose screen, 48 h (100 = growth as untreated, 0 = no growth, -100 = all killed)
Common to all, as to settings: 10 µM

For `C[N+]1=C(/C=C/c2ccc(I)cc2)C(C)(C)c2ccccc21`, the growth is 104% with DU-145 prostate; 109% in the assay with K-562 leukemia; 86% with MALME-3M melanoma; 67.1% in the assay on MDA-MB-231 breast; 70.7% with RXF 393 renal; 89.9% with SF-268 CNS. Besides, the growth with SF-295 CNS is 100%; in the assay on SF-539 CNS, 98.7%; in the assay on UACC-257 melanoma, 104%; in the assay on M14 melanoma, 91%.

On to `CC(=O)[C@H]1CC[C@H]2[C@@H]3CC[C@@H]4CC=C(C=O)C[C@]4(C)[C@H]3CC[C@]12C`, for which the growth with DU-145 prostate is 98.7%; in the assay on K-562 leukemia, 81.9%; in the assay with MALME-3M melanoma, 96.2%; in the assay on MDA-MB-231 breast it was 94.3%; in the assay with RXF 393 renal, 112%; in the assay on SF-268 CNS it was 92.4%. Besides, the growth was 93.2% with SF-295 CNS, 92.4% in the assay on SF-539 CNS, 96.2% with UACC-257 melanoma and 89.2% with M14 melanoma.

As to `CC(C)C[C@H](NC(=O)Cn1ccc(Nc2ccccc2)cc1=O)B(O)O`, the growth in the assay with DU-145 prostate is 38.9%; in the assay with K-562 leukemia, 39.1%; in the assay on MALME-3M melanoma, -11.7% (active); with MDA-MB-231 breast it was 48.9%; in the assay on RXF 393 renal, -16.7% (active); with SF-268 CNS, 34.2%. Also, the growth with SF-295 CNS was 37.8%; with SF-539 CNS, -57.7% (active); with UACC-257 melanoma it was 7.65% (active); in the assay on M14 melanoma it was 31.8%.

For the molecule `CC(C)C(C)C(N)C(=O)O` (stereo not given), the growth in the assay with DU-145 prostate was 105%; with K-562 leukemia, 90.8%; in the assay on MALME-3M melanoma, 95.9%; with MDA-MB-231 breast, 125%; in the assay on RXF 393 renal it was 108%; in the assay with SF-268 CNS, 107%. Also, the growth in the assay on SF-295 CNS was 117%; with SF-539 CNS, 101%; in the assay with UACC-257 melanoma it was 108%; with M14 melanoma, 94.1%.

`CC(=O)O[C@H]1CC[C@@]2(C)[C@@H](CC[C@@H]3[C@@H]2CC[C@]2(C)C=C(C=O)C[C@@H]32)C1`: the growth with DU-145 prostate was 49.5%; in the assay on K-562 leukemia it was 82.3%; with MALME-3M melanoma, 66.8%; with MDA-MB-231 breast, 103%; in the assay with RXF 393 renal it was 120%; in the assay with SF-268 CNS, 66.6%. The growth in the assay with SF-295 CNS is 97.1%; in the assay with SF-539 CNS it was 92.7%; with UACC-257 melanoma, 98.6%; in the assay with M14 melanoma it was 65.3%.

For `CCCCCCCCCCCCCCCCCBr`, the growth in the assay on DU-145 prostate was 113%; in the assay with K-562 leukemia, 97.4%; with MALME-3M melanoma, 108%; in the assay with MDA-MB-231 breast, 112%; in the assay with RXF 393 renal, 109%; in the assay on SF-268 CNS, 109%. Further, the growth in the assay on SF-295 CNS is 97%; in the assay with SF-539 CNS, 99.5%; in the assay with UACC-257 melanoma, 102%; in the assay with M14 melanoma, 109%.

With `COc1cc(C2C=C(c3ccc(Cl)cc3)N=C3SC(C)=CN32)cc(OC)c1OC` (stereo not given), the growth is 99.9% in the assay on DU-145 prostate; 91.1% with K-562 leukemia; 88.7% with MALME-3M melanoma; 103% with MDA-MB-231 breast; 92.6% in the assay with RXF 393 renal; 104% in the assay on SF-268 CNS. Moreover, the growth in the assay with SF-295 CNS was 82.2%; with SF-539 CNS, 99.1%; with UACC-257 melanoma, 101%; with M14 melanoma, 95%.

`Nc1nc2c(nnn2C2CC(O)C(CO)O2)c(=O)[nH]1` (stereo not given): the growth in the assay on DU-145 prostate is 21.8%; in the assay on K-562 leukemia, 40.5%; in the assay on MALME-3M melanoma it was 79.5%; with MDA-MB-231 breast, 58.5%; in the assay on RXF 393 renal, 50.6%; with SF-268 CNS it was 50.2%. Further, the growth with SF-295 CNS is 56.4%; in the assay with SF-539 CNS, 33.4%; in the assay with UACC-257 melanoma, 77.7%; in the assay with M14 melanoma, 40%.

In the case of `CCOC(=O)Nc1ccc2c(c1)C(=O)N(CCOC)c1ccccc1O2`, the growth with DU-145 prostate was 43.8%; with K-562 leukemia, 20.3%; in the assay with MALME-3M melanoma it was 61.2%; in the assay with MDA-MB-231 breast it was 62.3%; with RXF 393 renal, 56%; in the assay with SF-268 CNS it was 56.9%. The growth was 28.8% in the assay with SF-295 CNS, 30.3% in the assay on SF-539 CNS, 61.7% in the assay on UACC-257 melanoma and 19.8% in the assay on M14 melanoma.

Take `Cc1ccccc1C1=N[C@@H](Cc2ccccc2)C(=O)c2c(nc3ccccn23)N1`: the growth in the assay on DU-145 prostate was 113%; with K-562 leukemia, 113%; with MALME-3M melanoma, 109%; in the assay on MDA-MB-231 breast it was 104%; in the assay with RXF 393 renal, 105%; with SF-268 CNS, 104%. For the same molecule, the growth in the assay on SF-295 CNS was 96.5%; with SF-539 CNS, 99.4%; with UACC-257 melanoma it was 87.3%; in the assay on M14 melanoma, 102%.

For the molecule `CCOC(=S)Sc1ccc([N+](=O)[O-])cc1[N+](=O)[O-]`, the growth with DU-145 prostate is 95.5%; in the assay with K-562 leukemia, 7.81% (active); with MALME-3M melanoma, 84.1%; in the assay on MDA-MB-231 breast, 88.4%; with RXF 393 renal, 108%; in the assay with SF-268 CNS, 104%. The growth in the assay with SF-295 CNS is 99.2%; in the assay with SF-539 CNS, 26.2%; in the assay with UACC-257 melanoma, 79.2%; in the assay with M14 melanoma, 36.2%.

With `Cn1c([N+](=O)[O-])cnc1/C=C1\Oc2ccc(Br)cc2C1=O`, the growth with DU-145 prostate is -57.9% (active); with K-562 leukemia, -0.493% (active); in the assay on MALME-3M melanoma, -53.4% (active); with MDA-MB-231 breast, -14.8% (active); in the assay with RXF 393 renal it was -59% (active); with SF-268 CNS, -16.9% (active). Besides, the growth with SF-295 CNS is 11.2%; with SF-539 CNS, -59.5% (active); in the assay on UACC-257 melanoma it was -38.5% (active); in the assay on M14 melanoma, -35% (active).

For the molecule `CC1=CC2OC34COC3CC(OC(=O)C(F)(F)F)C4(C)C2(C)CC1` (stereo not given), the growth was 108% in the assay with DU-145 prostate; 120% in the assay on K-562 leukemia; 109% in the assay on MALME-3M melanoma; 101% with MDA-MB-231 breast; 93.9% with RXF 393 renal; 103% with SF-268 CNS. The growth is 100% in the assay on SF-295 CNS, 98.4% in the assay on SF-539 CNS, 103% with UACC-257 melanoma and 96% in the assay with M14 melanoma.

With `CCCc1ccnc(NS(=O)(=O)c2ccc(N)cc2)n1`, the growth was 117% in the assay on DU-145 prostate; 54.7% with K-562 leukemia; 67.1% in the assay on MALME-3M melanoma; 81.9% in the assay with MDA-MB-231 breast; 102% in the assay on RXF 393 renal; 95.6% with SF-268 CNS. Also, the growth in the assay with SF-295 CNS was 95.9%; in the assay with SF-539 CNS it was 71.8%; in the assay on UACC-257 melanoma it was 43.4%; with M14 melanoma, 95.8%.
